# Screening results: PubChem, Sanford-Burnham Center for Chemical Genomics
# This is a sample that favours compounds with a hit; in the whole collection about 1.1% have one here.
# NPR2 activator = GC-B (human) receptor activation. actives 0.11% (n = 370,000). activation, % at 10 µM. P20594. HEK293-GC-B cells, CNP EC30, cGMP TR-FRET; 0% at EC30 CNP, 100% saturating CNP;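 active = activation at 10 µM reaching about 35% in either raw or pattern-adjusted values, limit read from the data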
# FAS-TE inh = FAS thioesterase (human) inhibition. AID 602261. inhibition, % at 15 µM. P49327. recombinant FAS-TE, OMFH fluorogenic substrate, fluorescence endpoint. actives 0.67% (n = 360,000);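 active = compounds whose normalised, plate-corrected inhibition of enzyme fluorescence in the single-dose primary screen is 50% or more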;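 also: 0% = DMSO with enzyme and 100% = substrate without enzyme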
# aDG glyco act = alpha-DG glycosylation activation | AID 624168 | activation, % at 10 µM | actives 0.22% (n = 360,000) | Pro5-aDG cells, alpha-DG glycosylation AlphaScreen (IIH6); 0% Pro5, 100% B10-LARGE cell signal;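 active = activation of at least 8% versus controls, or a plate z-score of at least 8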;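 also: Pro5 are CHO cells carrying HIG-tagged alpha-DG that lacks glycosylation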
# GC-A act = GC-A (human) enzyme activation; AID 1671463; P16066; actives 0.14% (n = 370,000); HEK293 GC-A cells, cGMP TR-FRET, EC30 ANP; 0% at EC30 ANP, 100% saturating ANP; activation, % at 10 µM; in the data active = activation above about 40%
# FAS-TE conf = confirmation of human fatty acid synthase thioesterase inhibitors; shares compounds with FAS-TE inh; recombinant FAS-TE, OMFH fluorogenic substrate, fluorescence; inhibition, % at 15 µM; actives 45% (n = 2,300); AID 624325;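 active = compounds inhibiting the enzyme by at least 50% at 15 µM in any one of the replicates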;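 also: 0% = enzyme with DMSO only and 100% = wells lacking enzyme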
# * = called active by the depositor; . = not tested or not shown.
SMILES,NPR2 activator,FAS-TE inh,aDG glyco act,GC-A act,FAS-TE conf
Cc1csc(NC(=O)CCNC(=O)c2ccc([N+](=O)[O-])cc2)n1,-1,68*,0,-6,71*
CN(C(=O)c1cccc(NC(=O)Cc2ccc(NC(=O)C3CCCN(S(=O)(=O)c4cccc([N+](=O)[O-])c4)C3)cc2)c1)C1CCCC1 (stereo not drawn),5,69*,0,-2,19
O=C(c1cc2cc([N+](=O)[O-])ccc2oc1=O)N1CCN(C2CCCCC2)CC1,-1,61*,0,-1,47*
CC(C)(C)c1ccc(OCCC(=O)Nc2cccc(S(=O)(=O)NC3=NCCCCC3)c2)cc1,-1,23,0,-3,.
COc1cc(OC)c(C2=NOC(C(=O)N3CCN(C(=O)c4ccco4)CC3)C2)cc1Cl (stereo not drawn),-3,30,0,-5,.
Cc1csc(NC(=O)C2CCN(S(=O)(=O)c3ccc4c(c3)oc(=O)n4C)CC2)n1,-2,59*,0,0,68*
NC(=O)c1ncn([C@@H]2O[C@H](C(=O)N[C@H](Cc3c[nH]c4ccccc34)C(=O)N3CCN(C(=O)N4CCCCC4)CC3)[C@@H](O)[C@H]2O)n1,7,.,.,3,.
Cc1cccc(N2CCN(C(=O)CNC(=O)c3cccc([N+](=O)[O-])c3)CC2)c1C,4,85*,0,-1,67*
COC(=O)C1=C(C(=O)OC)[C@@H]2N(C)c3ccc(OC)cc3[C@@]23C[C@@H](C(=O)OC)N(S(=O)(=O)c2ccc([N+](=O)[O-])cc2)C3=N1,-1,66*,0,-2,27
FC(F)(F)c1cccc(N2CCN(C3=Nc4ccccc4Sc4ccccc43)CC2)c1,-1,.,.,-2,.
O=C(NC12CC3CC(CC(C3)C1)C2)c1cc([N+](=O)[O-])ccc1N1CCOCC1,13,51*,0,1,39*
CCCCOc1ccc(C(=O)N/C(=C\c2cccc([N+](=O)[O-])c2)C(=O)OCCC)cc1,-7,12,0,-6,.
O=C(CN1C(=O)c2ccc([N+](=O)[O-])cc2C1=O)NCCC1=CCCCC1,2,54*,0,-2,54*
Nc1c(Cl)cc(-c2csc(N3CCCC3c3nc4cc(Cl)c(N5CCCCC5)cc4n3CCCO)n2)cc1Cl (stereo not drawn),0,23,0,1,.
N#CC(C#N)=c1ccc2c(c1)N1C3=C(CCCC3)CC3CCCCC31N=2 (stereo not drawn),-19,51*,-1,-25,18
COc1ccc(NC(=O)/C(C#N)=C/c2cc(C)n(-c3ccc(N4CCOCC4)c([N+](=O)[O-])c3)c2C)cc1,-1,79*,1,-2,25
FC(F)(F)c1cccc(N2CCN(C(=S)NC3CCCCC3)CC2)c1,2,51*,1,-2,28
COc1ccc2c(c1)OC[C@H]1[C@H]2N2C(=O)CN(Cc3ccc(F)cc3)C(=O)[C@@]2(C)[C@H]1c1ccccc1,-10,61*,1,-3,41
Cc1cccc(C2CC3(CC(C)(C)NC(=S)N3)Oc3cc(O)ccc32)c1 (stereo not drawn),3,-5,0,40,.
O=C(Nc1ccc(Cc2ccncc2)cc1)c1cc([N+](=O)[O-])ccc1N1CCOCC1,-6,82*,0,-4,88*
COC(=O)[C@H](C)NC(=O)[C@@H]1CCCN1C(=O)CNP(=O)(OCc1ccccc1)OCc1ccccc1,-9,.,.,0,.
CN(C)S(=O)(=O)c1ccc2c(c1)C(=O)c1cc(S(=O)(=O)N(C)C)ccc1CC2,2,79*,-1,-2,94*
O=C(CCCOc1ccccc1)Nc1cccc([N+](=O)[O-])c1,-3,44,0,1,.
O=C(CCC(=O)Nc1cccc(Cl)c1)N/N=C/c1cc([N+](=O)[O-])ccc1O,-4,65*,0,1,83*
Cc1cc2ncn(/N=C/c3ccc(-c4ccccc4)o3)c2cc1C,-12,50*,0,-3,47
COc1ccc(/C=C(/NC(=O)c2ccc([N+](=O)[O-])cc2)C(=O)NC(C)(C)C)cc1,3,70*,0,-2,55*
